Measurements reported in PubChem BioAssay (EPA / NIEHS).
Values joined by “and” are separate entries in the source; they are usually repeats but may differ in a detail not shown here. Identical values can stand only once. Active and inactive are the calls of the source. The calls were made as follows: active = hit-call score of the fitted dose curve at least 0.9, where 1 is the maximum; inactive = score below 0.9.

assay: BSK_KF3CT_SRB: Viability Assessment in the BioMAP Diversity Plus: KF3CT Assay (AID 2283069); settings: primary human keratinocytes with fibroblasts;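 also: fitted for both signal gain and loss against DMSO baseline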
Procedure: BSK_KF3CT is a cell-based, multiplexed-readout assay that uses keratinocytes and foreskin fibroblasts, a human skin primary cell co-culture, with measurements taken at 24 hours after chemical dosing in a 96-well plate.BSK_KF3CT_SRB is an assay component measured in the BSK_KF3CT assay. It measures 0.1% sulforhodamine related to cell death using Sulforhodamine staining technology.Data from the assay component BSK_KF3CT_SRB was analyzed into 1 assay endpoint. This assay endpoint, BSK_KF3CT_SRB, was analyzed with bidirectional fitting relative to DMSO as the negative control and baseline of activity. Using a type of viability reporter, gain or loss-of-signal activity can be used to understand changes in the signaling. Furthermore, this assay endpoint can be referred to as a primary readout, because this assay has produced multiple assay endpoints where this one serves a signaling function. To generalize the intended target to other relatable targets, this assay endpoint is annotated to the cell morphology intended target family, where the subfamily is cell conformation.
The levels of cell surface (or secreted, indicated by the prefix "s") biomarker endpoints were measured by ELISA. Overt cytotoxicity to cells in confluent adherent cultures (all systems other than the BT system) was assessed by measuring total protein levels using sulforhodamine B (SRB) staining in parallel cultures at the time of biomarker measurements, indicated as SRB endpoints. For proliferation assays for adherent cell types, individual cell types are cultured at sub-confluence and relative cell numbers quantified by SRB staining at time points optimized for each system (48 h: 3C and CASM3C systems; 72 h: BT and HDF3CGF systems; 96 h: SAg system). SRB was performed by staining cells with 0.1% SRB after fixation with 10% TCA and reading wells at 560 nm.Viability and proliferation of PBMC (T cells) was quantified by Alamar Blue reduction for the SAg and BT systems. For PBMC viability (referred to as PBMC Cytotoxicity within the assay endpoint names), cells were plated (75,000/well in a 96-well plate) and then chemical samples added for 1 h before addition of activators, SEB and TSST-1 (20 ng/mL final concentration each). Cells were incubated for 90 h. Then, Alamar Blue (20 uL/well) (Invitrogen, Cat DAL1100) was added for 6 h, and the plates were read with a fluorescence microplate reader at 546/580 nm (excitation/emission). For PBMC proliferation, cells were plated and activated as above but incubated for only 16 h prior to addition of Alamar Blue. Plates were read after 6 h.

SMILES	outcome	AC50
CC(C)CCCCCCCOC(=O)c1ccccc1C(=O)OCCCCCCCC(C)C	inactive	–
CC(=O)/C=C/c1ccccc1	inactive	–
O=C(CCl)c1ccccc1	–	30.9 µM (active)
CCCC[N+](CCCC)(CCCC)CCCC	inactive	–
O=S(=O)(c1ccccc1)c1ccccc1	inactive	–
CCC(C)c1cc([N+](=O)[O-])cc([N+](=O)[O-])c1OC(=O)C=C(C)C (stereo not drawn)	–	31.7 µM (active)
Nc1ccc(-c2ccc(N)c(N)c2)cc1N	inactive	–
Oc1cc(Cl)ccc1Cl	inactive	–
CCCCCCCCCCCC#N	inactive	–
Oc1ccc(C2(c3ccc(O)cc3)c3ccccc3-c3ccccc32)cc1	–	5.12 µM (active) and 5.08 µM (active)
CC(C)CCCCCCCOP(=O)(Oc1ccccc1)Oc1ccccc1	–	25.7 µM (active)
O=C1C=CC(=O)C=C1	inactive	–
O=P1(NCCCl)OCCCN1CCCl (stereo not drawn)	inactive	–
O=[N+]([O-])C=Cc1ccccc1	–	2.46 µM (active)
O=[N+]([O-])O	inactive	–
COCC(=O)N(c1c(C)cccc1C)N1CCOC1=O	inactive	–
C=CCN(CC=C)C(=O)C(Cl)Cl	inactive	–
CC(C)(c1cc(Cl)c(O)c(Cl)c1)c1cc(Cl)c(O)c(Cl)c1	–	5.15 µM (active)
Clc1ccc(-c2ccccc2)cc1	inactive	–

SMILES	outcome	AC50
CC1(C)[C@H](C(=O)O[C@H](C#N)c2cccc(Oc3ccccc3)c2)[C@@H]1C=C(Br)Br	inactive	–
CCc1cc(C)cc(CC)c1-c1c(OC(=O)C(C)(C)C)n2n(c1=O)CCOCC2	inactive	–
C=CC(=O)OCC(CC)CCCC (stereo not drawn)	inactive	–
CC(C)(C)C(=O)CCl	inactive	–
O=[N+]([O-])c1ccc(Cl)cc1	inactive	–
CNC(=O)Oc1cc(C)c(SC)c(C)c1	inactive	–
CC(C)(C)C(O)C(Oc1ccc(-c2ccccc2)cc1)n1cncn1 (stereo not drawn)	inactive	–
CCCOC(=O)c1ccccc1C(=O)OCCC	inactive	–
c1ccc(Nc2ccc3ccccc3c2)cc1	–	36.9 µM (active)
Cc1ccc(OP(=O)(Oc2ccc(C)cc2)Oc2ccc(C)cc2)cc1 (tested in a mixture with another compound)	inactive	–
O=C(O)CCCc1ccc(N(CCCl)CCCl)cc1	inactive	–
[Cd+2].[Cl-].[Cl-]	–	32.4 µM (active) and 32.1 µM (active)
COC(C)(C)CCC[C@H](C)C/C=C/C(C)=C/C(=O)OC(C)C	inactive	–
N#CCCCCC#N	inactive	–
CC(C)COP(=O)(OCC(C)C)OCC(C)C	inactive	–
O=c1c2ccccc2c(=O)c2c1cc(Cl)c1[nH]c3c([nH]c12)c(Cl)cc1c(=O)c2ccccc2c(=O)c13	inactive	–
COc1ccc(CO)cc1	inactive	–
O=C1C(Cl)=C(Cl)C(=O)C(Cl)=C1Cl	inactive	–
O=c1[nH]c(Cl)c(Cl)cc1Cl	inactive	–
